This is a sample that favours compounds with a hit; in the whole collection about 2.3% have one here.
CHRM1 agonist: activates human CHRM1 receptor; P11229; CHO-K1 hM1, Fluo-8 calcium fluorescence, agonist mode; 0% DMSO, 100% acetylcholine EC100; activation, % at 3 µM; actives 0.33% (n = 360,000); AID 588814;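 active = activation above the run's mean compound activation plus 3 SD, cut at about 16% in these data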;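 note: peak over basal fluorescence ratio within a 140 s kinetic read after compound addition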
Target sequence (P11229 whole entry, looked up): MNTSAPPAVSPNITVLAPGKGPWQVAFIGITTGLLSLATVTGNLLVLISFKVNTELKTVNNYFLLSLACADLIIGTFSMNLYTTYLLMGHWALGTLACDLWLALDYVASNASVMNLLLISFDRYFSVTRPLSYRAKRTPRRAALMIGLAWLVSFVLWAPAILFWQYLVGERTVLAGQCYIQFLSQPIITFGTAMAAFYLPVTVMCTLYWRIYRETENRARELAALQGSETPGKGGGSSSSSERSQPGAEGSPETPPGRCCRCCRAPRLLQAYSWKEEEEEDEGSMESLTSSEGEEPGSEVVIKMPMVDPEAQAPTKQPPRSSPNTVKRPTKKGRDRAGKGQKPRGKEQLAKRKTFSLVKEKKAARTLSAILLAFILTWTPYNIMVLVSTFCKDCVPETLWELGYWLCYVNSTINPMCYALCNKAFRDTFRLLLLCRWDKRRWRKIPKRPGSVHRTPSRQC
M1 antag: antagonists of human M1 muscarinic receptor; P11229; CHO-K1 hM1, Fluo-8 calcium fluorescence, ACh EC80 antagonist; inhibition, % at 3 µM; actives 1.3% (n = 360,000); AID 588852;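 active = percent inhibition above its own plate's cutoff, namely the mean of that plate's compound wells plus 3 SD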;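 note: peak over basal fluorescence ratio during 140 s after agonist addition; 0% = ACh EC80 plus DMSO and 100% = DMSO alone without agonist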
CHO-K1 Ca PAM: counter-screen for M1 PAMs: effect in parental CHO-K1 cells | ATP EC20, Fluo-8 calcium fluorescence; 0% at ATP EC20, 100% at ATP max | activation, % at 3 µM | actives 0.02% (n = 360,000) | AID 602247;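 active = activation above the run cutoff, the mean activation of all test compounds plus 3 SD, cut at about 40% in these data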;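 note: peak over basal fluorescence ratio in a 140 s read after ATP addition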
CHO-K1 Ca antag: counter-screen for M1 antagonists: effect in parental CHO-K1 cells; ATP-induced calcium, Fluo-8 fluorescence; actives 0.6% (n = 360,000); AID 602250; inhibition, % at 3 µM;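 active = inhibition above a per-plate cutoff, the plate's mean sample inhibition plus 3 SD, cut at about 24% in these data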;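 note: 0% = DMSO plus EC80 ATP and 100% = DMSO alone without ATP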
M1 PAM: positive allosteric modulators of human M1 muscarinic receptor; CHO-K1 hM1, Fluo-8 calcium fluorescence, ACh EC20; 0% = ACh EC20, 100% = maximal ACh; activation, % at 3 µM; actives 0.088% (n = 360,000); in the data active = activation above about 19%, passing the limit was not always enough
M1 ag parental: nonselective activator or artifact in parental CHO-K1 cells; actives 0.48% (n = 360,000); activation, % at 3 µM; Fluo-8 calcium fluorescence; scaled to maximal ATP response, vehicle zero; in the data active = activation above about 15%;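 note: untransfected CHO-K1 host cells lacking M1 receptor as counterscreen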
The depositor's hits bear a star; ! = a repeat was not active.

SMILES | CHRM1 agonist | M1 antag | CHO-K1 Ca PAM | CHO-K1 Ca antag | M1 PAM | M1 ag parental
Cc1cccc(NC(=O)CN2C(=O)c3ccccc3S2(=O)=O)n1 | 1 | 17 | -30 | 15 | -7 | 0
NNC(=O)c1cc(C23CC4CC(CC(C4)C2)C3)[nH]n1 | 3 | -7 | -8 | 2 | 6 | 17*
COc1cc(NC(=O)c2cccs2)c(C(=O)OCC(=O)c2cc(C)n(-c3ccc(F)cc3)c2C)cc1OC | -4 | 7 | 12 | 8 | 5 | 17*
Cc1cccc(CS(=O)(=O)Cc2ccc(C(=O)NCc3ccccc3)o2)c1 | 0 | -13 | 11 | -13 | 6 | 6
O=C(O)c1ccccc1-c1c2cc(I)c(=O)c(I)c-2oc2c(I)c(O)c(I)cc12 | 279* | 78*! | -9 | 71* | -26 | 190*
COCC(=O)Nc1nc(-c2ccc([N+](=O)[O-])cc2)cs1 | -3 | -10 | 16 | -17 | 9 | 4
Cc1nn(-c2ccccc2)c(C)c1C(=O)OCC(=O)N(C)C1CCS(=O)(=O)C1 (stereo unspecified) | -11 | -4 | 2 | 2 | 6 | 0
COc1ccccc1NCC(=O)N/N=C/C=C/c1ccccc1 | -3 | 11 | -15 | 24* | -10 | -1
CCC(C(=O)Nc1ccc(C(=O)N2CCCC2)cc1)c1ccccc1 (stereo unspecified) | 18* | 13 | 2 | -3 | -8 | 11
CCOc1ccc(NC(=O)CSc2nccn(-c3ccc4c(c3)OCCO4)c2=O)cc1 | -4 | 0 | -22 | 2 | 0 | 1
O=C(NCC1CCCO1)C(c1ccc(F)cc1)N(C(=O)Cn1nnc(-c2ccc(F)cc2)n1)c1cccc(O)c1 (stereo unspecified) | 0 | 36* | 3 | 2 | -9 | 10
OC(COc1ccccc1)CN1CCCCC1 (stereo unspecified) | -4 | -13 | 26 | -22 | 3 | 2
N#C/C(=N\Nc1cccc(Cl)c1)C(=O)c1ccccc1 | 5 | 15 | -3 | 29* | -3 | 5
O=C(Nc1cccc(NC(=O)c2ccc(F)cc2)c1)c1ccc(F)cc1 | -4 | -16 | -2 | 3 | 10 | 0
Cc1ccccc1NC(=O)NCCCN1CCN(C2CCCCC2)CC1 | -2 | -10 | 15 | -4 | -4 | 0
COc1ccc(C(=O)C2CCCN(Cc3cccc4c3OCO4)C2)cc1OC (stereo unspecified) | -13 | 29* | 9 | -8 | -32 | 0
COc1cc(C)c(CN2CCC(Oc3ccc(C(=O)N4CCCC4)cc3)CC2)cc1C | -5 | -6 | 7 | -11 | 1 | 1
COc1ccc(C(=O)Nc2ccc3c(c2)Cc2ccccc2-3)cc1 | 0 | -1 | -6 | 24* | 10 | 0
Cc1ccc([C@@H]2CC(=O)[C@@H]3CN(S(=O)(=O)c4ccc(C)cc4)[C@H](c4ccccc4F)C[C@@H]3N2S(=O)(=O)c2ccc(C)cc2)cc1 | 13 | 2 | 7 | 15 | 13 | 0
COC(=O)c1ccc(CNC(=O)C(C)N=C2NS(=O)(=O)c3ccccc32)cc1 (stereo unspecified) | -3 | -2 | -2 | 4 | 4 | 1
COc1ccc(C2=NOC(C(=O)NCc3cccs3)C2)cc1 (stereo unspecified) | -2 | 56* | 17 | -5 | 7 | 1
CN(C)CCCCOc1ccccc1-c1ccccc1 | -6 | 18* | -7 | 24* | -20 | 0
O=C(NCCN1CCOCC1)c1ccc2c(c1)N(Cc1ccccc1)C(=O)CS2 | -8 | 30* | 6 | -10 | -21 | 0
COc1ccc2c(c1)C(=O)N1[C@H]3c4cc(C)ccc4OC[C@@H]3[C@H](c3ccccc3)[C@]1(C)C(=O)N2 | -8 | 60* | 10 | -7 | -32 | 0
O=C(c1ccncc1)N1CCN(CCc2ccccc2)CC1 | -6 | -16 | -4 | 0 | 11 | 0
SMILES | CHRM1 agonist | M1 antag | CHO-K1 Ca PAM | CHO-K1 Ca antag | M1 PAM | M1 ag parental
CC(CC(=O)Nc1ccc(Cl)c(S(=O)(=O)N2CCOCC2)c1)c1ccccc1 (stereo unspecified) | 3 | 21 | -15 | 5 | -14 | 15*
c1ccc(-c2nc(N3CCCCC3)nc3ccccc23)cc1 | -5 | 6 | 15 | -3 | -2 | 0
CCOc1ccc(S(=O)(=O)N2CCC(C(=O)NCCN3CCOCC3)CC2)cc1C | -7 | -10 | 6 | -14 | 3 | -2
CC1=C(C)CC(C(=O)NC2CCN(C(C)C)CC2)C(C(=O)O)C1 (stereo unspecified) | -6 | 50* | -28 | 18 | -22 | 0
Cc1onc(-c2ccccc2)c1C(=O)NNC(=O)c1ccccc1 | -2 | -17 | 12 | -15 | 10 | 0
CC(C)(C)NC(=O)NC(=O)CSc1nnc(-c2ccccc2F)n1N | 0 | 14 | -8 | 33* | -6 | 0
Cc1ccc(NC(Cc2cc(C)no2)c2ccccc2)cc1 (stereo unspecified) | 3 | -1 | 46* | -17 | 8 | 14
Cc1ccc(CNC(=O)C2CC(=O)N(c3ccc(OCC(=O)N4CCCC4)cc3)C2)cc1 (stereo unspecified) | -3 | -5 | 5 | -3 | 5 | 0
Cc1cc(C)cc(NC(=O)c2ccc(CSc3nnnn3C)cc2)c1 | 2 | 28* | -1 | 15 | -8 | 4
O=C(c1ccccc1)c1ccc(OCCOCCN2CCN(Cc3ccccc3)CC2)cc1 | -4 | 87* | 9 | -4 | -26 | 12
COc1ccc2c(c1)C=C(CN1CCN(C3CCCC3)C(CCO)C1)CO2 (stereo unspecified) | -4 | 95* | 15 | -19 | -20 | 0
COc1ccc(CCN2C(=O)CSC2=Nc2ccc(C(C)C)cc2)cc1OC | -2 | 41* | -6 | 13 | -15 | 9
Cc1cc(C)c(OCCNCc2ccccc2)c(C)c1 | -1 | -10 | 23 | -8 | 7 | 20*
CN1CCN(c2ccc(Cl)cc2NS(=O)(=O)c2ccccc2Cl)CC1 | -3 | 36* | 14 | 2 | -19 | 2
O=C(/C=C/c1ccc(Cl)c(Cl)c1)NCCCn1ccnc1 | -7 | -11 | 14 | -16 | 5 | 0

Screening results: PubChem BioAssay, The Scripps Research Institute Molecular Screening Center
